Screens as filed in PubChem BioAssay.
TSHR agonist: TSH receptor (human) agonism. P16473. HEK293-CNG-TSHR cells (CNG channel as cAMP sensor), membrane potential dye, cAMP. Potency, µM (highest dose often 57.1 µM), for the others: top-dose activation, most hits filed as activators. actives 0.48% (n = 73,000); active means well fitted activation curve with a large enough effect in the main read-out, with a control signal flat, not every such curve was filed as active; inconclusive means small, poorly fitted or top-dose-only effect, or a change in a side signal; inactive means no such curve, though single readings can be large or run the other way; % of control where 0% means no effect;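 further: the control signal comes from parental cells without the receptor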
Target sequence (P16473 whole entry, looked up): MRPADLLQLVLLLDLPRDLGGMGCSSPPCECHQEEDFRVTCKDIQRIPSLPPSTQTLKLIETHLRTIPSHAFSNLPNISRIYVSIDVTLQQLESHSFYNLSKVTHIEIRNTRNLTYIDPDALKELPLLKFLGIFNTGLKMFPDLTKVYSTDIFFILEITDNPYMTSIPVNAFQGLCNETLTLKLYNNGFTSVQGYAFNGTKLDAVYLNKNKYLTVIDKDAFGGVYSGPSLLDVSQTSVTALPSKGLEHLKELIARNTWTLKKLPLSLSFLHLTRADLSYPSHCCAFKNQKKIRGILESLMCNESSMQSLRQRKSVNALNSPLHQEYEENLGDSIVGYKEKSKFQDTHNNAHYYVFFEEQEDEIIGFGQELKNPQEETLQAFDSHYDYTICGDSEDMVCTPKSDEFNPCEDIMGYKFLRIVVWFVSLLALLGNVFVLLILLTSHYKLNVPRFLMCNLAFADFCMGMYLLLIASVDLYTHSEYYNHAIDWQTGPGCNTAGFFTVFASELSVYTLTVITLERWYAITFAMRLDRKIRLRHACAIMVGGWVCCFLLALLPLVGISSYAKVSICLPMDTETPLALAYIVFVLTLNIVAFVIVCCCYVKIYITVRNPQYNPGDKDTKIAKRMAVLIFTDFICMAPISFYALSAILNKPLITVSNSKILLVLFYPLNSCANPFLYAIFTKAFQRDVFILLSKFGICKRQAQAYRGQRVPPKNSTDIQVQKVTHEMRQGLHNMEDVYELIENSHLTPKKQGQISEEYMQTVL
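cAMP rise detected as CNG-channel membrane depolarization by fluorescent dye (emission 590 nm), 30 min after compound, following 60 min dye loading containing 100 uM RO 20-1724 at room temperature. Cells: TSHR/CNG HEK 293, with parental CNG HEK 293 as control.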
IkB signaling: suppresses IkB signaling in ABC-DLBCL reporter cells; AID 445; ABC-DLBCL IkBa-CBG/CBR dual luciferase ratio, 4 h; response scale: scaled: untreated 0%, proteasome inhibitor 100%; actives 0.04% (n = 110,000); Potency, µM (doses to about 57.1 µM), for inactives: top-dose IkBa stabilization activation; active means well fitted curve in the direction sought with a large enough effect in the signal ratio, not every such curve was filed as active; inconclusive means small, poorly fitted or top-dose-only effect, or a change in a side signal; the % refers to the signal ratio;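 further: the direction sought is a rising ratio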
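Curves were fitted separately to fusion (green), unfused (red) and ratio luminescence, then classed by r2, magnitude and activity. Cells: OCI-Ly3, 4 h compound plus doxycycline at 37C; 10 uM MG-132 defined full response.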
HEK293 cAMP cs: raises cAMP in parental HEK293 cells, TSHR agonist counter-screen; parental HEK293 CNG cAMP sensor, membrane potential fluorescence; Potency, µM (doses to about 57.1 µM), without a hit: at the top dose activation, hits mostly activators; actives 2.5% (n = 73,000); active means well fitted activation curve with a large enough effect; inconclusive means small, poorly fitted or top-dose-only effect; inactive means no such curve, though single readings can be large or run the other way; further: % of control where 0% means no effect; nearly all actives have a fitted effect of over 55% in size
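Parental HEK 293 cells stably expressing a cAMP-gated CNG channel were loaded with membrane potential dye containing 100 uM RO 20-1724 for 60 min. Compound added for 30 min; depolarization read as fluorescence intensity at 590 nm.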
Hsp90 Hop PPI: changes Hsp90-Hop TPR2A binding signal, up or down | AlphaScreen TPR2A-His6 binding biotin-Hsp90 C-terminal peptide | Potency, µM (highest dose often 57 µM), without a hit: at the top dose activity change, negative = inhibition | actives 0.44% (n = 71,000); active means well fitted curve in either direction with a large enough effect; inconclusive means small, poorly fitted or top-dose-only effect, or another doubt; further: on the % scale 0 is the no-effect control and ±100 the full control effect
CRE Fsk mod: alters forskolin-stimulated CRE reporter signaling in CHO cells; actives 2.5% (n = 71,000); CHO CRE-bla reporter (cAMP response element driving beta-lactamase), forskolin EC10, beta-lactamase ratio; Potency, µM (series often up to 38.2 µM), for inactives: at the highest dose activity change, negative = inhibition, usual class: activators; AID 662; active means well fitted activation curve with a large enough effect in the signal ratio, with a control signal flat, not every such curve was filed as active; inconclusive means small, poorly fitted or top-dose-only effect, or effect the other way, or a change in a side signal; the % refers to the signal ratio; further: % of control where 0% means no effect
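Forskolin analogue NKH 477 at EC10 stimulated CRE-driven beta-lactamase in CHO cells alongside compound dilution series. Beta-lactamase was measured with CCF4, excitation 405 nm, emission ratio 460/530 nm.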
* hit, by the source's call; u = inconclusive; x = no result shown; ! = a repeat was not active; [ ] = dose if it differs, or a comment. An excerpt weighted towards active compounds, which were near 3.5% of everything screened. Potency means the concentration at half of the fitted maximal effect.

SMILES	TSHR agonist	IkB signaling	HEK293 cAMP cs	Hsp90 Hop PPI	CRE Fsk mod
COc1ccc2c(OC)c3ccoc3nc2c1OC	15%	-1%[11.4 µM]	29%	-1%	25µM*!
CCOC(=O)c1sc(NC(=O)c2c(C)noc2C)c(C(=O)OCC)c1C	1%	-5%	7%	-5%	u
O=C(COC(=O)c1ccccc1F)c1ccc(-n2nncc2-c2ccco2)cc1	u	1%	25µM*	0%	u
CCC(C)(C)n1nnnc1C(C(C)C)N1CCSCC1 (stereo not drawn)	u	-1%	6.3µM*	3%	3%
O=C(CSc1nnc(-c2cccs2)n1Cc1ccco1)Nc1ccc2c(c1)OCO2	u	u	u	-8%	u
COc1ccccc1-c1oc2ccccc2c(=O)c1OC	u	0%[11.4 µM]	32µM*	3%	-11%
CCC(Sc1nc2ccccc2s1)C(=O)Nc1nnc(C)s1 (stereo not drawn)	u	u	20µM*	1%	-5%
COCCn1c(=O)c(C)nc2cnc(Nc3cccc(OC)c3)nc21	-4%	2%[11.4 µM]	22%	1%	13µM*
O=C(CSc1nnc(-c2ccccc2)c(-c2ccccc2)n1)NC1CCCCC1	x	5%	x	x	x
O=C(CSc1ncc(-c2ccccc2)n1-c1ccccc1)NCc1ccco1	u	u	32µM*	u	9%
N=c1c(C(=O)NCc2ccc(F)cc2)cc2c(=O)n3ccccc3nc2n1CCCN1CCOCC1	-6%	0%	17%	0%	2.5µM*
Cc1ccc(Cl)cc1NC(=O)CC(O)(C(F)(F)F)C(F)(F)F	u	u	6.3µM*	0%	5%
CCOC(=O)c1sc(NC(=O)CSc2nnc(C)s2)c(C(=O)OCC)c1C	u	2%	13µM*	0%	u
COCCn1c(=O)c(CCc2ccccc2)nc2cnc(Nc3ccccc3)nc21	29%	-1%[11.4 µM]	20%	17%	u
CCCCC(CC)CNC(=O)c1ccc2c(c1)OCO2 (stereo not drawn)	u	u	4µM*	-2%[11 µM]	-4%[7.6 µM]
O=C(NCC1CC1)[C@@H]1C[C@H]1[C@@H](NP(=O)(c1ccccc1)c1ccccc1)c1ccccc1	u	x	13µM*	-9%	-12%
COc1ccc(CNc2nc3c(-c4ccc(C)cc4)nnn3c3ccccc23)cc1	x	-1%	x	x	x
Cc1nn(-c2ccccc2)c2sc(C(=O)N3CCOCC3)cc12	u	0%	u	0%	4µM*
Cc1ccc(-n2nc(CO)c(C(=O)NC(C)c3ccccc3)n2)cc1C (stereo not drawn)	x	-1%	x	x	x
Cc1ccc(-c2n[nH]c(=O)c3ccccc23)cc1N	u	2%	u	-4%	u
Cn1ncc(C#N)c1/N=C/N(Cc1ccccc1)Cc1ccccc1	u	u	16µM*	11%	-6%
CCOC(=O)CNC(=O)c1cn(CC)c(=O)c2cc(OC)c(OC)cc12	-1%	-2%	0%	-7%	5µM*
O=C(O)c1cc(-c2ccncc2)nc2ccccc12	-2%[11.4 µM]	-1%[11.4 µM]	0%[11.4 µM]	1%[11 µM]	-3%[7.6 µM]
CCOc1ccccc1NC(=O)CN1c2ccccc2S(=O)(=O)c2ccccc21	x	-1%	x	x	x
Cc1cc(C)c2nc(C(F)(F)F)nc(N3CC(C)OC(C)C3)c2c1 (stereo not drawn)	u	3%	25µM*	30%	u
SMILES	TSHR agonist	IkB signaling	HEK293 cAMP cs	Hsp90 Hop PPI	CRE Fsk mod
CCc1ccc(C(c2ccccc2)c2c(C)[nH]c3ccccc23)s1 (stereo not drawn)	x	1%	x	x	x
CC1=CC(C)(C)N2C(=O)C3(C(C#N)=C(N)OC4=C3C(=O)CC(C)(C)C4)c3cccc1c32 (stereo not drawn)	-5%	0%	-7%	-6%	u
COc1cc2c(cc1OC)C1=C(C#N)CC/C(=N\S(=O)(=O)c3ccccc3)N1CC2	u	-2%	u	-12%	0.4µM*
OCC1OC(/C=C\c2ccccc2)C=CC1Oc1ccc2c(c1)OCO2 (stereo not drawn)	u	x	4µM*	x	x
N#CC1=C(N)S[C@H](C(=O)C23CC4CC(CC(C4)C2)C3)[C@H]1c1ccncc1	1.3µM*	u	16%	-16%	0.79µM*
O=c1c(-c2cccs2)nc2cnc(Oc3ccccc3)nc2n1C1CC1	-22%	-1%[11.4 µM]	-12%	20µM*	u
c1ccc2[nH]c(CN3CCN(c4ncnc5c4oc4ccccc45)CC3)nc2c1	11%	u	0%	-3%	u
CCOc1ccccc1C1CC(=O)NC2=C1C(=O)CCC2 (stereo not drawn)	2%	0%	20%	-1%	10%
O=C(c1cccc(F)c1)N1CCC[C@@]2(CCN(c3ccccc3)C2)C1	6%	2%[11.4 µM]	5%	u	-4%
Cc1c(C(=O)Nc2ccc3oc(-c4cccnc4)nc3c2)oc2ccccc12	u	2%	u	-6%	2.5µM*
O=C(OCn1nnc2ccccc2c1=O)c1ccc2ncsc2c1	18%	6%	2%	0%	10%
COc1ccc(C(=O)n2c(-c3ccco3)nc3ccccc32)cc1	u	u	25µM*	4%	u
CCCn1c(-c2ccc(F)cc2)nc2c(NCCCN3CCCCC3C)nc(C)nc21 (stereo not drawn)	u	x	u	-3%	8%
CCC/C=C(\CCC)C(NC(=O)c1ccccc1)c1ccc(C(=O)OC)cc1 (stereo not drawn)	u	x	3.2µM*	18%	-7%
O=C(O)[C@@H]1CCCN1Cc1cc2ccccc2c2ccccc12	1%[11.4 µM]	-1%[11.4 µM]	-4%[11.4 µM]	-1%[11 µM]	8%[7.6 µM]
Cc1cc(C(=O)CSc2nnc(-c3ccco3)o2)c(C)n1-c1ccc2c(c1)OCCO2	u	u	16µM*	-7%	u
Cc1csc2nc3ccccc3c(=O)n12	-1%	9%	0%	0%	10µM*
COc1ccc(NC(=O)NCc2cccn2Cc2ccc(F)cc2)cc1OC	x	0%	x	x	x
CCOC(=O)c1ccccc1NC(=O)CSc1nnc(COc2ccccc2C)n1C	u	u	16µM*	3%	6%
CCn1cc(C(=O)NC2CCCCCC2)c2cc(OC)c(OC)cc2c1=O	19%	0%	7%	1%	u
O=C(c1cccc(F)c1)N1CCC2(CCN(Cc3cc(C(F)(F)F)cc(C(F)(F)F)c3)CC2)CC1	-4%	3%[11.4 µM]	4%	-1%	4%
O=C(NCCc1ccc2c(c1)OCO2)C1CCN(S(=O)(=O)c2ccc(Cl)cc2)CC1	u	4%	13µM*	0%	u
CCOCCCn1c(=N)c(C(=O)NCc2ccccc2)cc2c(=O)n3ccccc3nc21	x	-2%	x	x	x
Cc1oc2nc(SCC(=O)NC3CCCCC3)nc(N)c2c1C	21%	0%	14%	-9%	13µM*
COc1cccc(Cn2c(=O)c(-c3ccc(Cl)cc3)nc3cncnc32)c1	-10%	0%[11.4 µM]	15%	-12%	10µM*
CC(C)CCNC(=O)C1CCN(S(=O)(=O)c2ccc3c(c2)CCC(=O)N3)CC1	u	2%	6.3µM*	-1%	-6%
